Assay outcomes deposited in PubChem by Broad Institute.
C diff HTS: C. difficile growth inhibition. Clostridium difficile clinical isolate growth, OD600, 24 h; stronger effect = lower value. growth activity, negative = inhibition, % at 16 µg/mL (by protocol). 86,000 tested, 0.25% active;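 active = mean growth activity at or below -80% and every replicate also at or below -80%; inconclusive = mean at or below -80% but some replicate above -80%; inactive = mean growth activity above -80%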;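 also: 0% = DMSO wells and -100% = levofloxacin 16 µg/mL wells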
T cruzi growth-1: T. cruzi proliferation inhibition. 77,000 tested, 5.9% active. inhibition, % at 8.34 µM. AID 624255. T. cruzi beta-gal in NIH3T3, GalScreen luminescence, 90 h;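 active = mean inhibition above about 93%, with at least 55% of replicates each passing it, limit read from the data, passing the limit was not always enough; inconclusive = only one of those two conditions holds; inactive = neither condition holds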
Pf Dd2 inh: inhibitors of Plasmodium falciparum Dd2 growth; AID 1159554; P. falciparum Dd2 growth, SYBR Green, 72 h; stronger effect = lower value; 94,000 tested, 2.3% active; activity change, % at 10 µM; in the data active = activity change below about -80%; inconclusive = no clear call, values can overlap the other calls
T cruzi growth-2: inhibitors of T. cruzi proliferation; shares compounds with T cruzi growth-1; T. cruzi beta-gal in NIH3T3, GalScreen luminescence, 90 h; inhibition, % at 8.35 µM; 5,600 tested, 72% active;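 active = mean replicate inhibition above about 95% and at least 55% of replicates individually reaching it, limit read from the data; inconclusive = only one of the two criteria is met; inactive = neither criterion is met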
T cruzi growth-3: Trypanosoma cruzi proliferation inhibition; shares compounds with T cruzi growth-1; T. cruzi beta-gal in NIH3T3, GalScreen luminescence, 90 h; inhibition, % at 2.09 µM; 5,600 tested, 21% active;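 active = mean inhibition above about 95%, with at least 55% of replicates also reaching it, limit read from the data; inconclusive = meets just one of the two conditions; inactive = meets neither condition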;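 also: plate controls were neutral control median for no effect and positive control median for full effect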
NIH3T3 tox: kills mouse NIH/3T3 fibroblasts; 5,600 tested, 14% active; cytotoxicity (signal decrease), % at 8.35 µM; AID 651742; NIH/3T3 viability, CellTiter-Glo ATP luminescence, 90 h; shares compounds with T cruzi growth-1;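 active = mean signal decrease across replicates above about 35% based on untreated-well scatter, with enough replicates individually passing, limit read from the data; inconclusive = no rule stated though some were filed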;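 also: 0% = median of neutral control wells and 100% = median of positive control wells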
NIH3T3 tox 2: NIH/3T3 (mouse) viability loss. 5,600 tested, 56% active. shares compounds with T cruzi growth-1. NIH/3T3 viability, CellTiter-Glo ATP luminescence, 90 h. inhibition, % at 24.9 µM;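 active = mean loss of cell viability signal at or above a set limit, and enough replicates individually reaching it; inconclusive = meets only the mean limit or only the replicate share; inactive = meets neither condition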;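 also: 0% = median of neutral control wells and 100% = median of positive control wells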
* hit, by the source's call; ? = inconclusive; / = not tested or not shown. In the library only some 6.7% were active in any assay of this set; here they are far more common.

SMILES | C diff HTS | T cruzi growth-1 | Pf Dd2 inh | T cruzi growth-2 | T cruzi growth-3 | NIH3T3 tox | NIH3T3 tox 2
Cc1cccc(S(=O)(=O)N2C[C@H](O)COC[C@H]3O[C@@H](CC(=O)NCCCN4CCOCC4)CC[C@@H]32)c1 | / | -1.5 | 2.2 | / | / | / | /
CCCNC(=O)Nc1ccc2c(c1)C(=O)N(C)C[C@H](OC)[C@@H](C)CN(C(=O)C1CCCCC1)[C@H](C)CO2 | -2.4 | -2.5 | 12.1 | / | / | / | /
CCC(=O)N1[C@@H](CO)[C@@H](c2ccccc2)C12CN(C(=O)CN1CCOCC1)C2 | -1.6 | / | 8.3 | / | / | / | /
C[C@@H]1CN([C@H](C)CO)C(=O)c2ccccc2-c2ccccc2CO[C@@H]1CN(C)S(=O)(=O)c1ccc(Cl)cc1 | 8.0 | 93.3 | -49.4 | / | / | / | /
Cc1ccc(S(=O)(=O)N2C[C@@H](O)COC[C@H]3O[C@H](CC(=O)NCc4ccc(Cl)c(Cl)c4)CC[C@@H]32)cc1 | / | 58.0 | -2.9 | / | / | / | /
O=C(N[C@@H]1CC[C@H](CCNS(=O)(=O)c2ccc(Cl)cc2)O[C@H]1CO)c1cccc(F)c1 | -1.7 | 48.3 | 4.4 | / | / | / | /
Cc1ccccc1S(=O)(=O)N1CC[C@@H]2[C@H]1c1cc(-c3cccc(F)c3)ccc1N(C)[C@H]2CO | 25.1 | 46.0 | 7.1 | / | / | / | /
C[C@@H]1CN([C@H](C)CO)S(=O)(=O)c2ccc(C3=CCCC3)cc2O[C@H]1CN(C)C(=O)Cc1ccncc1 | -0.2 | 73.4 | -18.6 | / | / | / | /
O=C(CN1CCOCC1)N1CCCCN2[C@H](CO)[C@@H](c3ccc(/C=C/c4ccccc4)cc3)[C@H]2C1 | -2.4 | 9.8 | -5.9 | / | / | / | /
CC(C)C#Cc1ccc2c(c1)O[C@H](CN(C)C(=O)c1cccc(F)c1)[C@H](C)CN([C@@H](C)CO)S2(=O)=O | 7.1 | 118.3* | -55.7 | 108.6* | 92.3 | 27.9 | 78.1*
CNC[C@@H]1OCCCC[C@H](C)Oc2ccc(NC(=O)Cc3ccccc3)cc2C(=O)N([C@@H](C)CO)C[C@@H]1C | 1.1 | 99.1* | -2.4 | -25.3 | -12.3 | -26.2 | -4.0
CC(C)CC#Cc1ccc([C@@H]2[C@@H](CO)N3C(=O)CN(C(=O)NC4CCCC4)C[C@H]23)cc1 | -5.2 | / | -6.4 | / | / | / | /
C[C@@H]1CN([C@@H](C)CO)C(=O)c2cccc(NC(=O)Nc3ccc4c(c3)OCO4)c2O[C@H]1CN(C)Cc1ccc(C(=O)Nc2ccccc2N)cc1 | / | 114.6* | -84.8* | 109.7* | ? | 16.5 | 29.9*
CCC(=O)Nc1ccc2c(c1)C(=O)N(C)C[C@@H](OC)[C@H](C)CN(Cc1ccc(-c3ccccn3)cc1)[C@H](C)CO2 | -5.0 | 3.2 | -35.1 | / | / | / | /
CN(C)C(=O)C[C@H]1CC[C@@H]2[C@H](COC[C@H](O)CN2S(=O)(=O)c2ccccc2Cl)O1 | -1.2 | -130.1 | 54.3 | / | / | / | /
O=C(c1cccc(F)c1)N1CCCCN2[C@@H](CO)[C@@H](c3ccc(/C=C/c4ccccc4)cc3)[C@@H]2C1 | -74.5 | 109.1* | -64.2 | 101.4* | 79.4 | 65.9* | 104.9*
C[C@H](CO)N1C[C@H](C)[C@H](CN(C)Cc2ccc3c(c2)OCO3)Oc2ccc(NC(=O)Nc3cccc4ccccc34)cc2CC1=O | -2.4 | -7.0 | 1.3 | / | / | / | /
C[C@H](CO)N1C[C@H](C)[C@H](CN(C)C(=O)NC2CCCC2)Oc2cc(C#Cc3ccc(F)cc3)ccc2S1(=O)=O | -9.1 | 104.0* | -47.2 | 95.3* | 116.0* | -5.3 | 60.6*
CC(=O)Nc1ccc2c(c1)C(=O)N(C)[C@@H]1CC[C@H](CC(=O)NCc3ccc(Cl)cc3)O[C@H]1CO2 | 2.4 | 14.8 | 4.7 | / | / | / | /
C[C@@H]1CCCCO[C@@H](CN(C)S(=O)(=O)c2ccc(Cl)cc2)[C@@H](C)CN([C@@H](C)CO)C(=O)c2cc(NS(=O)(=O)c3ccccc3)ccc2O1 | 0.7 | / | -70.2 | / | / | / | /
C[C@H](CO)N1C[C@H](C)[C@@H](CN(C)Cc2ccncc2)Oc2c(NC(=O)c3ccncc3)cccc2C1=O | -7.2 | 44.4 | 17.7 | / | / | / | /
CCCC#Cc1ccc([C@@H]2[C@@H](CO)N3CCCCN(S(=O)(=O)Cc4ccccc4)C[C@@H]23)cc1 | 33.8 | 83.8 | -14.1 | / | / | / | /
CC=Cc1ccc2n(c1=O)C[C@H]1[C@H](CO)[C@@H](C(=O)NCCc3ccccc3)[C@@H]2N1C (mixture of isomers) | 0.0 | -22.7 | 9.2 | / | / | / | /
C[C@H](CO)N1C[C@H](C)[C@@H](CN(C)Cc2cccc(F)c2)Oc2ncc(C3=CCCC3)cc2C1=O | 3.7 | 96.2 | -26.0 | / | / | / | /
CCCN1C[C@@H](C)[C@@H](OC)CN(C)C(=O)c2ccc(NC(=O)c3ccccc3)cc2OC[C@H]1C | / | -11.9 | 9.9 | / | / | / | /
SMILES | C diff HTS | T cruzi growth-1 | Pf Dd2 inh | T cruzi growth-2 | T cruzi growth-3 | NIH3T3 tox | NIH3T3 tox 2
CC(C)NC(=O)N1[C@H](CO)[C@@H](c2ccc(C#CC3CCCC3)cc2)[C@@H]1C#N | 0.9 | 98.5* | -21.6 | 102.8* | 37.2 | -7.0 | 10.8
C[C@@H]1CN([C@H](C)CO)S(=O)(=O)c2ccc(-c3ccc(F)cc3)cc2O[C@@H]1CN(C)C(=O)C1CCCCC1 | -2.2 | 107.7* | -19.6 | 103.5* | 91.9 | 28.2 | 101.6*
C[C@@H]1CCCCO[C@H](CN(C)C(=O)C2CCCCC2)[C@@H](C)CN([C@@H](C)CO)C(=O)c2cc(NC(=O)Nc3ccc(C(F)(F)F)cc3)ccc2O1 | 7.3 | 120.5* | -87.7* | 97.8* | 106.2* | -13.1 | -8.4
Cc1ccc(-c2ccc3c(c2)O[C@@H](CN(C)C(=O)C2CCCCC2)[C@H](C)CN([C@@H](C)CO)S3(=O)=O)cc1 | / | 120.1* | -39.7 | 107.6* | ? | 31.7 | 96.5*
CC(C)C#Cc1ccc2c(c1)O[C@@H](CN(C)C(=O)c1cccnc1)[C@H](C)CN([C@H](C)CO)S2(=O)=O | -8.9 | 42.1 | 14.8 | / | / | / | /
CO[C@H]1CN(C)C(=O)c2cc(NC(=O)Nc3ccccc3)ccc2OC[C@H](C)N(C(=O)Nc2c(C)noc2C)C[C@H]1C | / | -29.1 | -20.0 | / | / | / | /
C[C@@H]1CCCCO[C@@H](CN(C)C(=O)Nc2ccc(C(F)(F)F)cc2)[C@@H](C)CN([C@H](C)CO)C(=O)c2cc(NC(=O)c3ccncc3)ccc2O1 | 2.9 | / | -79.5 | / | / | / | /
C[C@H](CO)N1C[C@H](C)[C@H](CN(C)Cc2ccncc2)Oc2c(NC(=O)C3CCOCC3)cccc2C1=O | 2.3 | 48.7 | -13.9 | / | / | / | /
COc1ccc(-c2ccc3c(c2)[C@@H]2[C@@H](CCN2C(=O)Nc2ccc(F)cc2)[C@H](CO)N3C)cc1 | -2.4 | / | -54.9 | / | / | / | /
COc1ccccc1-c1ccc([C@H]2[C@H](CO)N3CCCCN(C(=O)CN4CCOCC4)C[C@@H]23)cc1 | -4.0 | 100.3* | -3.2 | 78.5 | 40.1 | 19.1 | 30.6*
O=C(N[C@@H]1C=C[C@H](CC(=O)N2CCCCC2)O[C@H]1CO)c1ccc2c(c1)OCO2 | / | 19.0 | 10.8 | / | / | / | /
C[C@@H]1CN([C@@H](C)CO)S(=O)(=O)c2ccc(C3=CCCCC3)cc2O[C@@H]1CN(C)Cc1ccncc1 | -7.6 | 101.6* | -44.3 | 99.0* | 92.2 | ? | 78.4*
